Measurements as given in PubChem BioAssay AID836 (Columbia University Molecular Screening Center, 2007).
In all, about 91,000 compounds went through this assay and about 160 (0.18%) were called active. The full list was thinned out, with actives kept by preference. A number with no mark means an inactive call.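 How the source made its calls: active means inhibition above the batch mean plus 3 SD and confirmed as a hit by visual image inspection (cut at about 30% in these data, passing the limit was not always enough); inconclusive means above the inhibition threshold but rejected on visual inspection; inactive means the rest.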

experiment: disruptors of actin filament network in HUVEC – imaging, phalloidin staining, high-content imaging, primary screen (AID 836); settings: HUVEC TNFa F-actin phalloidin imaging, at 2 µM, active compounds read high

SMILES	inhibition
CN(C)Cc1ccccc1C1(O)c2ccccc2CSc2ccccc21 (configuration not stated)	-10.2%
CC1Cc2ccccc2N1CC(=O)Nc1ccc2c(c1)OC(F)(F)O2 (configuration not stated)	-0.7%
COc1ccc(C(=O)c2c(C)oc3cc([N+](=O)[O-])c(O)c([N+](=O)[O-])c23)cc1	3.1%
O=C(CNC(=O)c1ccccc1)NCC(=O)OCc1ccc(Cl)cc1	-29.4%
COc1ccc(O)c(C(=O)c2cnc3onc(C(C)C)c3c2)c1	0.9%
Cc1ccc(OCC(=O)Nc2cccc3c2CCCC3)cc1C	-5.6%
Cc1ccccc1NC(=O)c1ccccc1NS(=O)(=O)c1cccc2cccnc12	-7.4%
COc1ccc(/C=N/Nc2nc3ccccc3c(=O)[nH]2)cc1	0.1%
O=C(NN1C(=O)C2C3C=CC(C4CC34)C2C1=O)c1ccc(Cl)cc1 (configuration not stated)	-3.8%
Cc1nn(-c2ccccc2)c(Cl)c1C(=O)Nc1ccccc1	-7.8%
CC(C)c1ccc(/C=C/C(=O)NNC(=O)c2cccnc2)cc1	1.1%
CC1CC(C)CN(S(=O)(=O)c2cccc(C(=O)N3C(=O)c4cccc(N)c4C3=O)c2)C1 (configuration not stated)	-15.2%
Cc1c(CCO)c(=O)[nH]n1C(=O)c1c(F)cccc1F	14.6%
Nc1c(-c2cccc(Cl)c2)cnn1-c1cccc([N+](=O)[O-])c1	14.9%
CC(C)C(C)NC(=O)COc1ncnc2ccccc12 (configuration not stated)	2.1%
Cc1ccc(-c2nnc(-n3nnc4ccccc43)c3ccccc23)cc1	-2%
COc1ccc(-c2nnc(SCC(=O)NC3CCCCC3)o2)cc1OC	30.5% (active)
CC(C)c1ccc(NC(=O)CCN2C(=O)c3ccc([N+](=O)[O-])cc3C2=O)cc1	-2%
O=C1c2oc3ccc(Br)cc3c(=O)c2C(c2cccc(F)c2)N1CCO (configuration not stated)	7.4%
Fc1ccccc1COc1ccccc1CNCc1ccncc1	-4.1%
COc1ccc(CCNC(=O)CSc2nnc(-c3cccc(F)c3)o2)cc1OC	2.3%
Cc1c(Br)c([N+](=O)[O-])nn1C(C)C(=O)Nc1nccs1 (configuration not stated)	7.3%
O=c1oc2c(Cl)cc(Cl)cc2cc1-c1nnc(Nc2ccccc2F)s1	5%
CSc1ccc(C#N)cc1NC(=O)c1cccc(Cl)c1	3.3%
O=C1CN(c2nc(-c3ccccc3)c3cc(Br)ccc3n2)c2ccccc2N1	-17.8%
CN1OC(COC(=O)c2ccc(Cl)cc2)CC1c1ccccc1 (configuration not stated)	6.5%

SMILES	inhibition
CC(C)CC(=O)N1CCC(O)(CS(=O)(=O)Cc2ccccc2)CC1	34.4%
COc1ccc(-c2csc3nc(-c4ccccc4F)oc(=O)c23)cc1OC	-3.2%
O=C(Nc1ccccc1)O/N=C1\CCCCC1c1ccc([N+](=O)[O-])cc1[N+](=O)[O-] (configuration not stated)	-8.4%
Cc1cc(OC(=O)c2ccc(Cl)cc2)cc(=O)n1C	2.4%
Cc1[nH]n(-c2ccccc2)c(=O)c1CCOC(=O)c1ccc(C(F)(F)F)cc1	-0.4%
Cc1cc(N=CC2=C(O)CCCC2=O)no1	3.6%
COC(=O)Nc1sc2nc(C)cc(C)c2c1-n1cccc1	-0.5%
COc1ccc(CCN(C(=O)COc2ccccc2)c2nc(-c3ccccc3)cs2)cc1OC	-22.5%
CCC(C)n1c(-c2cc(OC)c(OC)c(OC)c2)nc2nc3ccccc3nc21 (configuration not stated)	-3.2%
Cc1cc(C)cc(OCC(=O)Nc2nc3ccc([N+](=O)[O-])cc3s2)c1	-19.8%
c1ccc2c(C[n+]3csc4ccccc43)cccc2c1	1.4%
COc1cc(C2C(C(=O)OCCC#N)=C(C)NC3=C2S(=O)(=O)c2ccccc23)cc(OC)c1OC (configuration not stated)	-21.9%
O=C(CSCc1ccc([N+](=O)[O-])cc1)NCCSCc1ccccc1	-4.8%
C=CCn1c(SCC(=O)c2c(N)n(C)c(=O)n(C)c2=O)nc2sc(CC)cc2c1=O	2%
CC(C)(C)c1cc2cccnc2n1Cc1ccccc1	-13.7%
CC1CCc2c(c3ccccc3[nH]c2=O)O1 (configuration not stated)	3%
O=C(/C=C/c1cc2c(cc1Br)OCO2)NCc1ccc(Cl)cc1	7.8%
C=CCNC(=O)c1sc(SC)cc1-c1ccc(Cl)cc1	7.4%
Cc1ccc(C(=O)N/C(=C/C=C/c2ccccc2)C(=O)NCc2ccco2)cc1	19.4%
CCNC(=S)Nc1cccc(Cl)c1C	11.2%
COCCCn1c(SCc2cccc(OC)c2)nc2cc(OC)c(OC)cc2c1=N	3.7%
COc1cc(C2CC(=O)c3cnc(NC(C)=O)nc3C2)cc(OC)c1OC (configuration not stated)	-1.6%
CCCCCOC(=O)NCCOC(=O)Nc1ccc(C(=O)OCC)cc1	8%
COc1ccc([N+](=O)[O-])cc1NC(=O)CCc1ccccc1	9.1%
CCOC(=O)CC(=O)CSc1nc(-c2ccccc2)cc(-c2ccc(Cl)cc2)c1C#N	-2.9%
Cc1ccc(-c2nnc(C)c(N3CC(C)OC(C)C3)n2)cc1 (configuration not stated)	9.5%
